# Source: the supplement of paper PMC4466236
# Over roughly 33,000 sequences, “E-score (dimensionless, -0.5 to 0.5)” has its median near -0.058; the highest 2% begin near 0.35. The sample as a whole holds a higher share of the highest values than the screen did.
# Test system: MvaT
# Test: PBM 8-mer E-score (mean of HK and ME arrays) (E-score (dimensionless, -0.5 to 0.5)); higher = stronger relative binding preference
# Protocol: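 Protein binding microarray: GST-tagged full-length MvaT (P. aeruginosa PAO1) bound to two universal double-stranded 60-mer arrays (ME and HK), each with a constant 25-mer primer and a variable 35-mer region covering all 8-mers. The 8-mer E-score (rank-based, range -0.5 to 0.5, >0.45 = specific binding) is the mean of the two arrays.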
row,Sequence,PBM 8-mer E-score
1,CTACATGC,-0.081
2,ATCAGGCA,-0.0666
3,AAAATGAA,0.226
4,AGATAATG,0.295
5,AAGTATTA,0.388
6,AAAAATAT,0.377
7,CACACCTA,0.0249
8,AACTTTAT,0.357
9,CGTATTAA,0.35
10,ACAGACTA,0.136
11,CAATTTAG,0.2
12,CATTATTC,0.363
13,CTGTAATC,0.0848
14,GGCGGTTA,-0.177
15,CAATAACA,0.283
16,CCGCACGA,-0.13
17,CTAATTAG,0.35
18,CACTTGTA,0.139
19,ACTTATGA,0.248
20,CAGACGGA,-0.156
21,ATTAATAG,0.426
22,GTAATCTA,0.151
23,TCTAGAAA,0.0814
24,ACAATTAT,0.378
25,ATCGTCAC,-0.196

row,Sequence,PBM 8-mer E-score
1,GATTTTAA,0.248
2,ATGCTCTA,-0.124
3,GACCGCTA,-0.115
4,CTTTTAAA,0.361
5,GCTTTAAA,0.249
6,AAGTATAG,0.167
7,AATAACCT,0.228
8,GTATTAAC,0.39
9,AGACGAAC,-0.107
10,AAAAGTGA,0.0292
11,AGATAAAG,0.0927
12,TCGATCCA,-0.213
13,CGATAGCC,-0.14
14,AAAGTTTC,0.296
15,CTTGGTTA,0.0108
16,GACAGAAC,-0.0903
17,ATTTATGG,0.204
18,ACAATTAG,0.315
19,CAATACTA,0.172
20,ATCTACTG,0.0718
21,GGTCGCGA,-0.238
22,AATAAAGT,0.372
23,ACTTCTGC,0.0207
24,GAAAGGGC,-0.199
25,ACTAATAA,0.399

row,Sequence,PBM 8-mer E-score
1,TAATACAA,0.397
2,GCATCGGA,-0.11
3,CAACCCGC,-0.00327
4,CCTAACCA,-0.103
5,CTAATTCA,0.228
6,ATTATAAA,0.462
7,CGGTAAAC,0.0615
8,CTATATAA,0.421
9,GTACCTTA,0.119
10,CGCGATAA,0.143
11,ATTTATCC,0.286
12,AATATACG,0.331
13,TCAATAAA,0.22
14,CGTTATCA,0.111
15,AGGTTCCG,-0.212
16,GTTGGGGA,-0.0857
17,TAACCTTA,0.0355
18,ATTGGATG,0.131
19,GCGGGGAA,-0.103
20,CGCTATTA,0.18
21,CAATATCG,0.18
22,CATTTAAA,0.386
23,CTCTATAA,0.081
24,ATGTATTC,0.152
25,ACTAGTAA,0.24

row,Sequence,PBM 8-mer E-score
1,AGTTTTAT,0.351
2,ATTAAAAG,0.393
3,CATTATCA,0.169
4,GTGTTAAA,0.177
5,AATAATAG,0.402
6,GTGTAATA,0.342
7,GTACTATA,0.329
8,ATTAATTG,0.391
9,GTATTTAA,0.368
10,GATAGTTA,0.311
11,GGTTGATA,0.124
12,TAAATTTA,0.414
13,CTAAGCAC,-0.0271
14,ATTATAAG,0.432
15,ATAAAGTG,0.228
16,ATCTCATA,-0.00882
17,AATTGAGA,0.0559
18,ATGATATA,0.262
19,AGCCTGTA,-0.00993
20,GACGCGCA,-0.188
21,GGCGTGGA,-0.173
22,AATTATAC,0.342
23,ATATAGAT,0.35
24,AACGCGGA,-0.163
25,GGGTATTA,0.288

row,Sequence,PBM 8-mer E-score
1,ATATCTAG,0.252
2,GTATTAAA,0.313
3,AAAAGTTC,0.277
4,CTTTAAAC,0.229
5,AGCACGGA,-0.111
6,AGTTATTG,0.312
7,TCATGTAA,0.119
8,CTTCATTA,0.338
9,CTATCCAA,-0.0391
10,ACCAATAT,0.282
11,AACAAATA,0.369
12,GACCAACC,-0.0441
13,ATGGGTAC,-0.0802
14,AACATGTT,0.295
15,ATATAATC,0.415
16,CACGCATC,-0.154
17,TATATAAA,0.47
18,CACTACGA,-0.0417
19,GCCCGCGA,-0.31
20,ATTTTTAA,0.323
21,GGGTGCGA,-0.091
22,AAATATCT,0.277
23,CCAGATGG,-0.281
24,AGTCGACG,-0.209
25,ACATATAG,0.264

row,Sequence,PBM 8-mer E-score
1,GGTTTATA,0.242
2,GAGCTGAC,-0.316
3,GACTATAA,0.316
4,AAGGAGTC,-0.047
5,AATTTACA,0.269
6,CCAGTTAC,0.14
7,ACTGGAAG,-0.0943
8,CGGAGTAC,-0.128
9,AAATATGG,0.278
10,ACTAACTA,0.381
11,CCCGGGCG,-0.302
12,AATTAACA,0.333
13,AACGTTTG,0.0612
14,CTTATATA,0.452
15,AATACAAG,0.208
16,AGCACAAA,0.0677
17,AACATGTC,-0.0784
18,CTGGAACA,0.00992
19,CGTTAATA,0.31
20,CATTAAAC,0.334
21,CGTGAAGC,-0.218
22,AAATTTTA,0.35
23,AATGTAAT,0.365
24,ATTAAGAG,0.297
25,ATGACACG,-0.12

row,Sequence,PBM 8-mer E-score
1,AAAGTTAT,0.36
2,CGAATTAA,0.308
3,ATATTGTG,0.251
4,CCAATGAA,-0.1
5,CTATTAGA,0.208
6,AATACAGC,0.247
7,CATAGCGA,0.0278
8,CTATTTTA,0.261
9,CTTATTGC,0.178
10,CGTTATTC,0.24
11,AATATAGT,0.398
12,GTATACTA,0.373
13,AAAAGTTT,0.352
14,ACGTTAGC,-0.113
15,ATAACATG,0.235
16,AGTGGTAG,0.00056
17,ATCAGTGA,-0.0827
18,AGTCATCG,-0.269
19,GATAAATA,0.382
20,CATTATTA,0.432
21,CATATACG,0.143
22,CACAATAG,0.176
23,ATAAAATA,0.427
24,CCGATATA,0.333
25,AGAATTAA,0.301
